Source: PubChem (several laboratories)
DUSP3 inh = inhibitors of human VHR1 phosphatase (DUSP3) | inhibition, % at 13.3 µM | recombinant VHR phosphatase, pNPP absorbance | hit rate 0.52% among 290,000; in the data active = inhibition above about 50%
Target sequence (P51452 whole entry, looked up): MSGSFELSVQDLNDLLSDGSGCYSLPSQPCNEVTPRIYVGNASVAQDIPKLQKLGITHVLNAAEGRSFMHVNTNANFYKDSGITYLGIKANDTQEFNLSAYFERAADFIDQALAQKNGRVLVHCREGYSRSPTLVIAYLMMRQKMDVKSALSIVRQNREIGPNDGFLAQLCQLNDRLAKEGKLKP
FBA Mtb inh = inhibitors of M. tuberculosis fructose-bisphosphate aldolase; P9WQA3; purified M. tuberculosis FBA, fluorescence read-out; inhibition, % at 1 µM; hit rate 2.3% among 360,000; AID 588726; in the data active = inhibition above about 27%;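 note: 0% = vehicle and 100% = reference inhibitor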
Target sequence (P9WQA3 whole entry, looked up): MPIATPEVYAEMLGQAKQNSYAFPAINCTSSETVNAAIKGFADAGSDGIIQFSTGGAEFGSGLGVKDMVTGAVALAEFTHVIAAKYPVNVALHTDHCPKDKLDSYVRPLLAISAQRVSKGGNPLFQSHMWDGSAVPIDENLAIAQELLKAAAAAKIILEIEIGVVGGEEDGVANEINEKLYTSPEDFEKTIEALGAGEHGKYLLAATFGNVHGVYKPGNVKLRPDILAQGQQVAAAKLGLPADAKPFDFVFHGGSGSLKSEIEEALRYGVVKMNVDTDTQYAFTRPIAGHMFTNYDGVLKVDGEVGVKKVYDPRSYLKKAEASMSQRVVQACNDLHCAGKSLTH
GDH-TPI counter = counter-screen for M. tuberculosis FBA inhibitors: GDH-TPI coupled enzymes | GDH-TPI coupled enzyme counterscreen, NADH absorbance | inhibition, % at 4.8 µM | hit rate 1.2% among 360,000; in the data active = inhibition above about 30%;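 note: 0% = DMSO wells and 100% = wells lacking the enzyme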
Mtb betalactam = beta-lactam sensitization of Mtb H37Rv. M. tuberculosis H37Rv growth with meropenem, percent inhibition. inhibition, % at 25 µM. hit rate 0.27% among 330,000. AID 434955; call rule not given here;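 note: growth measured after seven days incubation then overnight dye step; 0% = bacteria only wells and 100% = bacteria with antibiotic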
Mtb hypoxia inh = reduces hypoxia-regulated biosensor signal in M. tuberculosis; hit rate 0.1% among 300,000; M. tuberculosis hypoxia-regulated fluorescent reporter, fluorescence; fluorescence inhibition, % (test concentration not listed); in the data active = fluorescence inhibition mostly above about 23%, no sharp cut-off; inactive = mostly below about 17%
Starred values were filed as active, the others as inactive; ? = inconclusive; nt = no result given; + = active, no number. Sampled rows, rich in hits. Any-hit rate of the full collection: about 3.6%.

SMILES	DUSP3 inh	FBA Mtb inh	GDH-TPI counter	Mtb betalactam	Mtb hypoxia inh
Cc1cc(C(=O)N/N=C/c2ccc(-c3ccccc3Cl)o2)n[nH]1	10	2	34*	12	nt
CC(C)(C)OC(=O)CC1CC=CCC(CC(=O)N(CCO)Cc2ccccc2)C(=O)N2CCCC2COC1=O (configuration not stated)	nt	nt	nt	nt	7
N#Cc1ncc(N=Cc2ccc(N(CCCl)CCCl)cc2)s1	nt	-1	52*	nt	16
CCOC(=O)CNC(=O)N1Cc2cc(-c3ccc(OC)cc3)ccc2-n2nncc2C1	nt	124*	nt	nt	nt
CCCC(C#Cc1cc(OC)cc(OC)c1)=C1c2ccccc2C(=O)N1c1ccccc1	nt	nt	nt	nt	7
S=c1[nH]nc(C2CCCCC2)n1N=Cc1cccc(Cl)c1Cl	nt	nt	nt	nt	2
COc1ccc(/C=C(\C#N)C(=O)NCC(c2ccc(F)cc2)N2CCOCC2)cc1 (configuration not stated)	23	-1	43*	-5	6
COc1cccc(C(=O)NCC(=O)NN=Cc2ccc(OC(=O)c3cccs3)c(OC)c2)c1	nt	nt	nt	nt	1
CC(=O)Nc1cc2c3c(cccc3c1)-c1ccccc1-2	nt	140*	12	nt	8
Cc1nn(C(=O)c2cc3sccc3[nH]2)c(C)c1C	9	-1	35*	2	8
CCCN(CC(=O)Nc1ccccc1C)C(=O)/C=C/c1cccs1	4	-1	26	-2	-1
CC(C)OC(=O)c1c(N)n(CC2CCCO2)c2nc3ccccc3nc12 (configuration not stated)	-5	190*	9	3	nt
O=C(O)c1ccc(C=NNc2ccccn2)cc1	nt	nt	nt	nt	17
Cc1ccc(-c2cn3cccnc3n2)cc1NC(=O)c1c(-c2ccccc2Cl)noc1C	17	+	16	10	-13
COc1ccc(-c2c(-c3cc(OC)cc(OC)c3)n(C)c3ccc(-c4cc(F)cc(OC)c4)cc23)cc1	nt	6	12	-7	18
O=C1C=C(c2cccc(CO)c2)CC(c2ccc(F)cc2)C1 (configuration not stated)	nt	nt	nt	nt	16
C=C(Cl)COc1ccc2c(C)cc(=O)oc2c1	4	19	6	37	6
CN(C)S(=O)(=O)c1ccc2c(c1)C(=NNC(N)=O)c1cc(S(=O)(=O)N(C)C)ccc1-2	12	-3	18	7	-5
O=C(Cn1cc(C(F)(F)F)ccc1=O)NN=Cc1ccc(F)cc1	nt	nt	nt	nt	-8
C/C(C=Nn1c(COc2ccccc2)n[nH]c1=S)=C\c1ccco1	nt	nt	nt	nt	3
Cc1oc2cc(OCC(=O)O)ccc2c(=O)c1Oc1ccccc1	24	1	4	-6	16
COc1ccc2[nH]c3c(Cl)ncnc3c2c1	13	2	6	4	-6
Cc1onc(-c2ccccc2Cl)c1C(=O)Nc1ccc(-c2cn3cccnc3n2)cc1	24	+	31*	?	-7
Cc1[nH]c(C(=O)N/N=C/c2ccc(C(=O)O)cc2)c(C)c1C(=O)N/N=C/c1ccc(C(=O)O)cc1	26	-1	74*	4	nt
C=C(C)CNC(=S)NN=Cc1ccc([N+](=O)[O-])cc1	nt	nt	nt	nt	10
SMILES	DUSP3 inh	FBA Mtb inh	GDH-TPI counter	Mtb betalactam	Mtb hypoxia inh
COCCCn1c(C)nc2c(c1=O)c1nc3ccccc3nc1n2CCc1ccccc1	14	36*	20	3	14
N#Cc1cc(-c2ccccc2)nc(NN)n1	46	-2	32*	-5	6
Oc1cccc(Nc2nc(O)c(/C=C3\C=Nc4ccccc43)s2)c1	21	5	41*	-1	-12
Cc1ccc(Cl)cc1NC(=O)CNC(=O)N1CC(=O)Nc2ccccc21	57*	5	5	-8	-7
Cc1ccccc1NC(=O)c1ccc2c(c1)N(C)CCS2	21	4	20	-4	1
Cc1cc(C)n(CCC(=O)N/N=C/c2ccc(O)cc2O)n1	30	4	31*	37	nt
CCCCCCCCCC(=O)NN=C(C)c1cccnc1	nt	nt	nt	nt	1
O=c1[nH]c(=S)n(-c2ccccc2)c(O)c1/C=N/N1CCCCC1c1cccnc1 (configuration not stated)	19	4	52*	1	nt
Nc1ccc2nc(-c3cccnc3)[nH]c2c1	-2	4	21	1	7
CNc1cc(C)c(C#N)c2nc3ccccc3n12	-42	+	4	-9	22
NC(=O)N=Nc1c(O)[nH]c2ccc([N+](=O)[O-])cc12	2	-3	31*	-6	-9
COC(=O)C1=C(c2ccccc2OCc2ccccc2)CC2CCC1N2C(=O)NCc1cccc(C(F)(F)F)c1 (configuration not stated)	nt	nt	nt	nt	14
CCN(CC)Cc1c(O)c(Cl)cc2c3c(c(=O)oc12)CCCC3	16	+	15	2	1
O=C(c1ccccc1)c1nc2c(n1O)CCCCC2	-11	-3	18	-3	-9
CCCCc1c(C)[nH]c2nc3ccccc3n2c1=O	-10	7	7	4	-4
Cc1ccc(-n2ncc(C(=O)NCC3CCN(C4CCCC4)C3)c2C2CCN(C(=O)OC(C)(C)C)CC2)cc1 (configuration not stated)	18	-1	5	12	-19
Cc1ccc(C(=O)Nc2cc(=O)n(C)c(=O)n2C)o1	4	-3	33*	-19	-4
Cc1cccn2c(=O)c3cc(C#N)c(=N)n(CCN4CCOCC4)c3nc12	25	53*	0	nt	2
CN(C)CCCN(C(=O)/C=C/c1cccs1)c1nc2ccc(F)cc2s1	2	-2	48*	nt	12
CCOc1ccccc1/C=C\c1nc(O)c([N+](=O)[O-])c(=O)[nH]1	17	-1	37*	1	5
COc1ccc(C2C3=C(CC(C)(C)CC3=O)N(CC(=O)O)C3=C2C(=O)CC(C)(C)C3)cc1OC	9	-2	14	-3	14
CCCNC(=O)OCC1OC(CCON=CCC2C=CC(OC(C)=O)C(COC(C)=O)O2)C=CC1Oc1ccc(OC)cc1 (configuration not stated)	nt	nt	nt	nt	-1
COC(=O)C1=CC(C(=O)OC)C2C3=C(C(=O)C24CCCCC4)C(C)n2c(=O)n(-c4ccccc4)c(=O)n2C3C1 (configuration not stated)	nt	nt	nt	nt	22
ON=Cc1ccccc1Oc1ccc(Cl)cc1	nt	nt	nt	nt	13
COc1cc(C=NCc2ccccc2)ccc1O	nt	-2	42*	nt	nt
COc1ccc2c(ccc[n+]2CC(=O)c2ccc(C)cc2)c1	26	31*	3	8	15
COc1ccc(NC(=O)C#Cc2ccccc2)cc1OC	-8	0	34*	0	-2
CN(C(=O)CSc1nc2ccc([N+](=O)[O-])cc2s1)C1CCS(=O)(=O)C1 (configuration not stated)	-4	0	34*	-5	3
COc1ccc(/C=N/NC(=O)c2nc(Cl)c(Cl)c(N)c2Cl)cc1COc1ccccc1F	24	25	20	60	nt
